Source: PubChem BioAssay (National Center for Advancing Translational Sciences (NCATS))
An excerpt weighted towards active compounds, which were near 10% of everything screened.
Six1-Eya2 blk: blocks human Six1 binding to Eya2; Q15475+O00167; AlphaScreen GST-Six1/His-Eya2 binding, biochemical; stronger effect = lower value; activity change, % (concentration not given with the values); 360,000 tested, 0.56% active; AID 651725; in the data active = activity change below about -65%; inconclusive = mostly about -30% to -63%; also: % is scaled to controls: 0 for no effect and ±100 for the full control effect
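AlphaScreen with GST-Six1 and His-Eya2 (5X mix: 250 nM and 500 nM), glutathione donor and nickel acceptor beads; buffer 50 mM Tris pH 8.0, 300 mM NaCl, 1 mM TCEP; 1 h at 37 C in the dark.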
JMJD2A Tudor: JMJD2A Tudor domain (human) inhibition | O75164 | AlphaScreen JMJD2A-Tudor / H3K4me3 peptide binding | Potency, µM (top dose mostly 114 µM), without a hit: top-dose activity change, negative = inhibition, hits mostly inhibitors | 390,000 tested, 4.4% active; also: potency is read from the fitted curve at half-maximal effect; % is scaled to controls: 0 for no effect and ±100 for the full control effect; nearly all actives have a fitted effect of over 50% in size
BAZ2B block: blocks human BAZ2B; Q9UIF8; AlphaScreen BAZ2B-H3K14Ac peptide displacement; Potency, µM (series often up to 114 µM), for inactives: top-dose activity change, negative = inhibition, actives largely listed as inhibitors; 360,000 tested, 4.4% active; also: potency is read from the fitted curve at half-maximal effect; % is scaled to controls: 0 for no effect and ±100 for the full control effect; nearly all actives have a fitted effect of over 60% in size
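BAZ2B (50 nM) with biotin-H3(5-23)K14Ac peptide (50 nM) in PBS pH 7.4, 0.01% Tween-20, preformed 30 min, then compound 30 min at room temperature; top concentration 110uM. AlphaScreen streptavidin donor/nickel chelate acceptor beads (10 ug/mL final), 20 min dark, signal read.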
CtBP-E1A inh: CtBP/E1A binding inhibition | AlphaScreen GST-E1A/His-CtBP binding, 1536-well; stronger effect = lower value | activity change, % (test concentration not listed) | 340,000 tested, 0.49% active; in the data active = activity change below about -65%; inconclusive = mostly about -30% to -63%; also: % is scaled to controls: 0 for no effect and ±100 for the full control effect
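AlphaScreen with 125 nM GST-E1A and 125 nM His-CtBP (5X stocks) in Tris pH 8.0, 300 mM NaCl, BSA, Tween 20, TCEP. Compounds preincubated 2 h at 37 deg C, then glutathione donor/nickel acceptor beads added for 1 h at 37 deg C in dark.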
G9a inh: inhibitors of human histone lysine methyltransferase G9a; G9a H3K9 monomethylation, AlphaScreen, 2 h; Potency, µM (doses to about 102 µM), without a hit: top-dose activity, negative = inhibition, actives largely listed as inhibitors; 350,000 tested, 8.8% active; AID 504332; also: potency is read from the fitted curve at half-maximal effect; % is scaled to controls: 0 for no effect and ±100 for the full control effect; nearly all actives have a fitted effect of over 75% in size
Target sequence (Q96KQ7 913-1193 limits assumed): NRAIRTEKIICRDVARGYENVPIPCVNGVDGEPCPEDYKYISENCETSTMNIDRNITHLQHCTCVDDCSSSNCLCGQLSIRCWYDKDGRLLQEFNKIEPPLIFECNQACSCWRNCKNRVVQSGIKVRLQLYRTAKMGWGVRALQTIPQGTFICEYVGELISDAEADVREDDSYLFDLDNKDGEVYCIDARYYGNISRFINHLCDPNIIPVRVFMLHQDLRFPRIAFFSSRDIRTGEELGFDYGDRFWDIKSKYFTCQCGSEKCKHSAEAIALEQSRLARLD
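Compounds were preincubated with 20 nM G9a for 15 min, after which biotinylated H3K9 peptide (500 nM) and SAM (20 uM) started a 2 h room-temperature reaction. Monomethylated product was quantified by antibody-based AlphaScreen chemiluminescence.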
HP1b chromo inh: blocks HP1-beta chromodomain binding to methylated histone tails; P83916; AlphaScreen HP1-beta / biotin-H3K9me3 peptide binding; Potency, µM (top dose mostly 114 µM), without a hit: top-dose activity change, negative = inhibition, hits mostly inhibitors; 390,000 tested, 0.56% active; AID 540317; also: potency is read from the fitted curve at half-maximal effect; nearly all actives have a fitted effect of over 70% in size
Target sequence (P83916 whole entry, looked up): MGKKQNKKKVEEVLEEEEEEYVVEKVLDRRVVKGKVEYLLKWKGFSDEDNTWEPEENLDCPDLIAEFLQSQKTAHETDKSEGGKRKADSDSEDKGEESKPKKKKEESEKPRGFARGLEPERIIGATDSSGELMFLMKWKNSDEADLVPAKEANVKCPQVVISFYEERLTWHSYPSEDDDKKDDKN
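Compound inhibition of the preformed complex between 50 nM HP1-beta and 50 nM biotinylated H3K9me3 peptide was read by AlphaScreen. Buffer was PBS pH 7.4 with 0.01% Tween-20. Incubations ran 30 min at room temperature, with 10 ug/mL donor/acceptor beads.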
* marks the source's active call; other numbers are inactive results; ? = inconclusive; . = no result given; [ ] = dose if it differs, or a comment. Unless noted, calls follow the shape of the dose curve; as a rule, active = well fitted inhibition curve with a large enough effect; inconclusive = small, poorly fitted or top-dose-only effect; inactive = no such curve, though single readings can be large or run the other way.

SMILES	Six1-Eya2 blk	JMJD2A Tudor	BAZ2B block	CtBP-E1A inh	G9a inh	HP1b chromo inh
Cc1cc(C)c(-c2c(N)cc(Br)cc2Br)c(N)c1	-26	?	.	-23	.	-33%
CC(C)CC(=O)n1sc(NC(=O)c2ccccc2)nc1=O	0	-4%	6%	25	1%[2.33 µM]	40%
CCN(CCCNC(=O)CNC(=O)c1nn(-c2ccc(OC)cc2)c(=O)c2ccccc12)c1cccc(C)c1	-27	?	-39%	-23	32µM*	-20%
COc1ccc(N2C(=O)CC(Sc3n[nH]c(-c4ccccc4)n3)C2=O)cc1 (stereo unspecified)	0	5µM*	-12%	-1	.	?
Cc1cccc(NC(=O)CN2C(=O)S/C(=C\c3ccccn3)C2=O)c1	18	-14%	4%	.	-38%	69%
COc1ccc(NC(=O)Cn2cnc3ccccc3c2=O)cc1OC	-1	-4%	-10%	12	.	28%
CCN1CCCC1CNS(=O)(=O)c1cccc(C(F)(F)F)c1 (stereo unspecified)	7	1%	2%	1	45µM*	17%
Cc1ccc(NC(=O)CCn2nnc3ccccc32)cc1	19	-16%	-7%	0	.	-3%
CCOC(=O)c1c(NC(=O)COC(=O)CCCOc2ccc(OC)cc2)sc(C(=O)NC)c1C	0	-22%	11%	2	-4%	16%
CCN(CC)CCCNC(=O)Cn1nc(C)n2c(cc3sccc32)c1=O	.	-11%	1%	.	-3%[59 µM]	16%
COc1ccc(-c2[nH]ncc2CN2CCCCCCC2)c(OC)c1	-1	?	?	10	.	-10%
CC(NS(=O)(=O)c1ccc2c(c1)CC(=O)N2C)c1ccccc1 (stereo unspecified)	16	-14%	4%	29	17%	30%
O=C(NC1CC(=O)N(c2ccc(F)cc2)C1)c1ccc(S(=O)(=O)N2CCCCC2)cc1 (stereo unspecified)	.	?	-15%	.	-4%[59 µM]	6%
C/C(CCC(=O)O)=N/Nc1ccc([N+](=O)[O-])cc1[N+](=O)[O-]	-6	?	?	-4	?	-5%
CCOC(=O)c1ccc(S(=O)(=O)N2CC(=O)Nc3ccccc32)cc1	-1	-19%	3%	-7	10µM*	5%
COc1ccc(C)cc1NC(=O)CN(c1cc(C(F)(F)F)ccc1Cl)S(C)(=O)=O	.	-21%	-1%	.	-33%[59 µM]	15%
CCc1ccc(S(=O)(=O)N/N=C(/C)c2ccncc2)cc1	-2	-15%	-5%	-4	40µM*	55%
CC1=NN(c2ccc(Cl)cc2)C(=O)C1C(c1ccccc1O)c1c(C)[nH]n(-c2ccc(Cl)cc2)c1=O (stereo unspecified)	-19	56µM*	35µM*	16	4µM*	?
CC(=O)c1ccc(N=Nc2c(C)[nH]n(-c3ccccc3)c2=O)cc1	?	?	32µM*	.	3.5µM*	?
O=C(O)c1ccc(N2C(=O)/C(=C/C=C/c3ccccc3)SC2=S)cc1	9	?	?	12	45µM*	-14%
CCOC(=O)c1c(N)sc(=S)c2c1CCC2	?	?	45µM*	-28	?	?
CC(=O)c1ccc(-c2ccc(/C=C(/Sc3n[nH]c(C)n3)C(=O)O)o2)cc1	-2	?	?	-21	?	13%
COc1ccc(CN2CCC(Cc3ccccc3)CC2)c(C)c1C	0	28µM*	?	5	?	-15%
Cc1ccc(-c2nnc3c4ccccc4c(C)nn23)cc1NC(=O)c1ccccc1Cl	.	-11%	-27%	.	8%[59 µM]	10%
Cc1ccc(-c2nc(CS(=O)(=O)CC(=O)NCCc3ccccc3)c(C)o2)cc1	.	-14%	-2%	.	-2%[59 µM]	20%
SMILES	Six1-Eya2 blk	JMJD2A Tudor	BAZ2B block	CtBP-E1A inh	G9a inh	HP1b chromo inh
CCOC(=O)c1c(NC(=O)c2cccnc2)sc(C)c1C	6	3%	22%	6	22%[59 µM]	37%
S=c1[nH]nc(-c2ccccn2)n1/N=C/c1ccc(-c2ccccc2Cl)o1	?	28µM*	25µM*	?	1.1µM*	?
COc1ccc(-c2cn(-c3ccc(C)cc3)c(S(=O)(=O)CC(=O)Nc3ccccc3)n2)cc1	.	?	-27%	.	?	28%
CCOC(=O)Cc1c(C(=O)OCC)nnc2c(-c3ccccc3)c(C)nn12	.	?	?	.	?	-7%
COc1ccc(NS(=O)(=O)c2ccc(S(=O)(=O)N(C)C)cc2)cc1S(N)(=O)=O	4	6%	.	.	-8%	13%[57 µM]
O=c1[nH][nH]c(=S)n1C1CCCCC1	4	2.5µM*	25µM*	1	1.1µM*	3.5µM*
S=C(Nc1cccc(Cl)c1)N(CCCN1CCCC1)Cc1cccn1Cc1ccc(Cl)cc1	-12	32µM*	?	-7	35µM*	-18%
Cc1ccc(S(=O)(=O)c2nnn(-c3ccc(F)c(Cl)c3)c2N)cc1	.	-13%	-1%	.	4%[59 µM]	58%
Cc1nc(SCC(=O)Nc2cc(C(N)=O)cc(C(N)=O)c2)c2c(C)c(C)sc2n1	24	?	?	288	45µM*	50%
Cc1cc(-c2ccccc2)c(C#N)c(=S)[nH]1	-1	6.3µM*	-9%	-4	1.3µM*	79µM*
Cc1ccccc1NC(=O)CN1C(=O)S/C(=C\c2ccc(-c3cc(C(=O)O)ccc3C)o2)C1=O	-5	22µM*	14µM*	-14	5µM*	40µM*
COc1cc(OC)c(C2=NOC(C(=O)Nc3ccc4c(c3)OCO4)C2)cc1Cl (stereo unspecified)	-20	-29%	-31%	7	40µM*	-8%
COCCn1nnnc1C(c1ccc(OC)cc1)N1CCN(C(=O)c2ccco2)CC1 (stereo unspecified)	5	-15%	-15%	0	?	31%
COCCN(CCOC)S(=O)(=O)c1ccc(C(=O)Nc2nnc(C)o2)cc1	-25	28µM*	14µM*	-17	7.1µM*	4%
CCc1ccc(-n2c(=O)c3ccccc3n3c(=S)[nH]nc23)cc1	3	4.5µM*	-2%	.	1.4µM*	4%
CCOc1ccc(-c2cc(OC(=O)c3ccccc3)c3c(C)oc(C)c3c(=O)c2)cc1	.	?	35µM*	.	11µM*	-8%
